Inconclusive results are not listed. Calls of active or inactive are those of the source. Calls come from the whole dose curve; as a rule, active = well fitted cell-killing curve with a large enough effect; inconclusive = small, poorly fitted or top-dose-only effect, or effect the other way; inactive = flat fitted curve, though single readings scatter. Where a SMILES comes first, the peptide text is derived from it. [ ]: non-standard residue; d: D form.
These compounds were tested on Hek293T (assay: Primary qHTS to identify gynecologic anti-cancer compounds using libraries of approved drugs and bioactive compounds (AID 1345084; note: nearly all actives have a fitted effect of over 55% in size)). Details: Gynecologic cancer cell panel viability, ATPlite luminescence, 48 h, control line for the selectivity index; series mostly up to 57.5 µM; activity change, negative = cytotoxicity: at the top concentration.
Summary of the method: (§1)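 Five-point cytotoxicity, 48 h drug exposure at 37 C, 5% CO2, on cells seeded 16 h beforehand. ATP content read by ATPlite luminescence.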
In the case of `C[C@H](NCc1ccc(OCc2ccccc2F)cc1)C(N)=O`, the “activity change, negative = cytotoxicity” value is reported as 7.21% (inactive).
`CC(=O)N[C@H](Cc1ccc(O)cc1)C(=O)N[C@H](CCCN=C(N)N)C(=O)N[C@H](Cc1ccccc1)C(N)=O` (Ac-[dY]-[dR]-[dF]-NH2) was tested, and the “activity change, negative = cytotoxicity” value was 15.8% (inactive).
For `Nc1ncnc2c1ncn2[C@H]1CCCO1`, the “activity change, negative = cytotoxicity” value was 4% (inactive).
In the case of `CCC(=O)O[C@]1(C(=O)CCl)[C@@H](C)C[C@H]2[C@@H]3C[C@H](F)C4=CC(=O)C=C[C@]4(C)[C@@]3(F)[C@@H](O)C[C@@]21C`, the “activity change, negative = cytotoxicity” value is reported as 1.31% (inactive).
For `CCOc1ccc(-c2ccc(Cn3c(CC(C)(C)C(=O)O)c(SC(C)(C)C)c4cc(OCc5ccc(C)cn5)ccc43)cc2)cn1`, the Potency was “inactive”.
For `CC1OC(OC2C(CO)OC(OCC3OC(OC(=O)C45CCC(C)(C)CC4C4=CCC6C7(C)CCC(OC8OC(C(=O)O)C(O)C(OC9OC(CO)C(O)C(O)C9O)C8O)C(C)(C)C7CCC6(C)C4(C)CC5)C(O)C(O)C3O)C(O)C2O)C(O)C(O)C1O` (stereo not given), the activity change, negative = cytotoxicity was 6.6% [at 6.55 µM] (inactive).
In the case of `CC1CCC2(C)C(CC(O)C(O)C23CO3)C1(C)CCC1=CC(=O)OC1O` (stereo not given), the “activity change, negative = cytotoxicity” value is reported as 0.44% [at 38.5 µM] (inactive).

What follows are compounds tested on JEG-3 in the same assay as above. Details: Gynecologic cancer cell panel viability, ATPlite luminescence, 48 h; series mostly up to 57.5 µM; activity change, negative = cytotoxicity: at the top concentration.
Summary of the method: as §1
For `CN1Cc2c(N)cccc2C(c2ccccc2)C1` (stereo not given), the “activity change, negative = cytotoxicity” value was -0.233% (inactive).
`C(#Cc1cccc(CN2CCOCC2)c1)CCN1CCCCC1` was tested, and the “activity change, negative = cytotoxicity” value was 1.05% (inactive).
For `C/C=C(\C)C(=O)O[C@H]1[C@H](O)[C@]2(COC(C)=O)[C@H](O)C[C@]3(C)C(=CCC4[C@@]5(C)CC[C@H](O[C@@H]6O[C@H](C(=O)O)[C@@H](O[C@@H]7O[C@H](CO)[C@@H](O)[C@H](O)[C@H]7O)[C@H](O)[C@H]6O[C@@H]6O[C@H](CO)[C@@H](O)[C@H](O)[C@H]6O)[C@](C)(CO)C5CC[C@]43C)[C@@H]2CC1(C)C` (stereo not given in full), the activity change, negative = cytotoxicity was -4.88% [at 11.6 µM] (inactive).
`C[C@]12C=CC(=O)C=C1CC[C@@H]1[C@@H]2[C@@H](O)C[C@@]2(C)[C@H]1CC[C@]2(O)C(=O)COC(=O)CCC(=O)O` was tested, and the “activity change, negative = cytotoxicity” value was -12.1% (inactive).
For `CC1=C2[C@@H]([C@H](C)CC[C@H]2/C=C(\C)C(=O)O)[C@H](O)C1`, the “activity change, negative = cytotoxicity” value was -7.89% (inactive).
`CC(=O)c1c(C)cc(O[C@@H]2O[C@H](CO)[C@@H](O)[C@H](O)[C@H]2O)cc1O` was tested, and the “activity change, negative = cytotoxicity” value was 2.71% [at 38.5 µM] (inactive).
With `OC[C@H]1O[C@@H](OCCc2ccc(O)cc2)[C@H](O)[C@@H](O)[C@@H]1O` the “activity change, negative = cytotoxicity” value was -4.76% (inactive).
For `C[C@@H]1C[C@H]2[C@@H]3CCC4=CC(=O)C=C[C@]4(C)[C@@]3(F)[C@@H](O)C[C@]2(C)[C@@]1(O)C(=O)COP(=O)(O)O`, the “activity change, negative = cytotoxicity” value was 15.6% (inactive).
`CC(=O)N1CCN(NC(=O)c2ccc(F)cc2)CC1` was tested, and the “activity change, negative = cytotoxicity” value was -3.65% (inactive).
For `NC(Cc1c[nH]c2ccccc12)C(=O)NC(CCC(=O)O)C(=O)O` (stereo not given), the “activity change, negative = cytotoxicity” value was -1.78% (inactive).
For `CC[C@H](/C=C/[C@@H](C)[C@H]1CC[C@H]2[C@@H]3CC=C4C[C@@H](O)CC[C@]4(C)[C@H]3CC[C@]12C)C(C)C`, the activity change, negative = cytotoxicity was 3.22% [at 6.55 µM] (inactive).
`CCOc1ccc(C(Nc2ccccn2)c2ccc3ccc(C)nc3c2O)cc1C` (stereo not given) was tested, and the “activity change, negative = cytotoxicity” value was 0.681% (inactive).
For `COc1cc(C2Oc3c(OC)cc(/C=C/C(=O)OC[C@H]4O[C@@H](OC(C)(C)C(=O)O)[C@H](O)[C@@H](O)[C@@H]4O)cc3C2CO)ccc1O` (stereo not given in full), the “activity change, negative = cytotoxicity” value was 6.79% [at 25.3 µM] (inactive).
`COC1=CC(=O)C[C@@H](C)[C@]12Oc1cc(OC)cc(OC)c1C2=O` was tested, and the “activity change, negative = cytotoxicity” value was -1.7% [at 38.5 µM] (inactive).
`COc1c(C)c(OCC=C(C)C)cc2c1C(=O)NC2=O` was tested, and the “activity change, negative = cytotoxicity” value was -1.86% (inactive).
In the case of `C[C@]12CCC(=O)C=C1[C@@H](O)C[C@@H]1[C@@H]2[C@@H](O)C[C@@]2(C)[C@H]1CC[C@]2(O)C(=O)CO`, the “activity change, negative = cytotoxicity” value is reported as 10.2% (inactive).
For `Cn1c(=O)cc(N2CCCC(N)C2)n(Cc2ccccc2C#N)c1=O` (stereo not given), the “activity change, negative = cytotoxicity” value was -9.9% (inactive).
With `CC(=O)O[C@H]1C[C@@H]2[C@]3(CC[C@]4(C)[C@@H](C5(C)CCC(C(C)(C)O)O5)[C@@H](O)C[C@@]24C)C[C@@]32CC[C@H](O[C@@H]3OC[C@@H](O)[C@H](O)[C@H]3O)C(C)(C)[C@H]12` (stereo not given in full) the “activity change, negative = cytotoxicity” value was -5.58% [at 25.3 µM] (inactive).
In the case of `COc1cc(C[C@H]2COC(=O)[C@@H]2Cc2ccc(O)c(OC)c2)ccc1O`, the “activity change, negative = cytotoxicity” value is reported as 3.15% [at 38.5 µM] (inactive).
`CCC(=O)NS(=O)(=O)c1ccc(-c2c(-c3ccccc3)noc2C)cc1` was tested, and the “activity change, negative = cytotoxicity” value was 7.67% (inactive).
`C=CC(C)(O)CO[C@@H]1O[C@H](CO)[C@@H](O)[C@H](O)[C@H]1O` (stereo not given in full) was tested, and the “activity change, negative = cytotoxicity” value was 3.07% (inactive).
With `Clc1ccc(CN[C@H]2CCN(c3ncc(Br)cn3)C2)c(Cl)c1` the “activity change, negative = cytotoxicity” value was -8.59% (inactive).
`CC(C)C(=O)c1cn(CC(=O)COc2ccc(Oc3ccccc3)cc2)c2ccc(C(=O)O)cc12` was tested, and the “activity change, negative = cytotoxicity” value was 9.57% (inactive).
In the case of `CC(C)C1=CC2=CCC3[C@](C)(CCC[C@@]3(C)C(=O)O)C2CC1O` (stereo not given in full), the “activity change, negative = cytotoxicity” value is reported as 14.3% [at 38.5 µM] (inactive).
With `CC[C@H]1OC(=O)C[C@@H](O)[C@H](C)[C@@H](O[C@@H]2O[C@H](C)[C@@H](O)[C@H](N(C)C)[C@H]2O)[C@@H](CCN2C[C@H](C)C[C@H](C)C2)C[C@@H](C)C(=O)/C=C/C(C)=C/[C@@H]1CO[C@@H]1O[C@H](C)[C@@H](O)[C@@H](OC)[C@H]1OC` the “activity change, negative = cytotoxicity” value was 3.04% (inactive).
In the case of `CC(C)NC[C@H](O)COc1ccc(CCOCC2CC2)cc1`, the “activity change, negative = cytotoxicity” value is reported as 16.2% (inactive).
For `CC(=O)OC(C)OC(=O)C(C)c1ccc(-c2ccccc2)c(F)c1` (stereo not given), the “activity change, negative = cytotoxicity” value was 16.9% (inactive).
For `C=C1C(=O)O[C@H]2[C@H]1[C@@H](OC(=O)C(C)CO)C[C@@]1(C)[C@H](O)CCC(=O)[C@H]21` (stereo not given in full), the “activity change, negative = cytotoxicity” value was -0.59% [at 38.5 µM] (inactive).
`CCC(C)(O)C(O)C(=O)OCc1ccc(O[C@@H]2O[C@H](CO)[C@@H](O)[C@H](O)[C@H]2O)c(OC)c1` (stereo not given in full) was tested, and the “activity change, negative = cytotoxicity” value was -10.1% [at 25.3 µM] (inactive).
With `NS(=O)(=O)OC[C@@H]1C[C@@H](n2ccc3c(N[C@H]4CCc5ccccc54)ncnc32)C[C@@H]1O` the Potency was “inactive”.
In the case of `COc1ccc(C[C@H](N)C(=O)N[C@H]2[C@@H](O)[C@H](n3cnc4c(N(C)C)ncnc43)O[C@@H]2CO)cc1`, the Potency is reported as 3.98 µM (active).
In the case of `C[C@H](NCc1ccc(OCc2ccccc2F)cc1)C(N)=O`, the “activity change, negative = cytotoxicity” value is reported as 5.79% (inactive).
With `CC(=O)N[C@H](Cc1ccc(O)cc1)C(=O)N[C@H](CCCN=C(N)N)C(=O)N[C@H](Cc1ccccc1)C(N)=O` (Ac-[dY]-[dR]-[dF]-NH2) the “activity change, negative = cytotoxicity” value was -1.43% (inactive).
For `Nc1ncnc2c1ncn2[C@H]1CCCO1`, the “activity change, negative = cytotoxicity” value was 8.89% (inactive).
In the case of `CCC(=O)O[C@]1(C(=O)CCl)[C@@H](C)C[C@H]2[C@@H]3C[C@H](F)C4=CC(=O)C=C[C@]4(C)[C@@]3(F)[C@@H](O)C[C@@]21C`, the “activity change, negative = cytotoxicity” value is reported as 3.08% (inactive).
With `CCOc1ccc(-c2ccc(Cn3c(CC(C)(C)C(=O)O)c(SC(C)(C)C)c4cc(OCc5ccc(C)cn5)ccc43)cc2)cn1` the Potency was “inactive”.
In the case of `CC1OC(OC2C(CO)OC(OCC3OC(OC(=O)C45CCC(C)(C)CC4C4=CCC6C7(C)CCC(OC8OC(C(=O)O)C(O)C(OC9OC(CO)C(O)C(O)C9O)C8O)C(C)(C)C7CCC6(C)C4(C)CC5)C(O)C(O)C3O)C(O)C2O)C(O)C(O)C1O` (stereo not given), the activity change, negative = cytotoxicity is reported as 9.3% [at 6.55 µM] (inactive).
In the case of `CC1CCC2(C)C(CC(O)C(O)C23CO3)C1(C)CCC1=CC(=O)OC1O` (stereo not given), the “activity change, negative = cytotoxicity” value is reported as 6.89% [at 38.5 µM] (inactive).
% is set by controls: 0 for no effect and ±100 for the full control effect; potency is the fitted concentration of half-maximal effect.
